VACV mCherry inh: vaccinia inhibition (mCherry reporter); Vaccinia virus mCherry reporter infection, fluorescence; 0.63% of 310,000 active; Potency, µM (top dose mostly 36.5 µM), for the others: at the top dose activity change, negative = inhibition, usual class: inhibitors; AID 720579; calls by dose curve; tested in A549 cells; note: potency is the fitted concentration of half-maximal effect; nearly all actives have a fitted effect of over 35% in size
Vaccinia Venus: inhibitors of vaccinia virus (Venus reporter). Potency, µM (doses to about 36.5 µM), for the others: at the highest dose activity change, negative = inhibition, actives largely listed as inhibitors. Vaccinia virus Venus reporter expression, fluorescence. 0.46% of 330,000 active; calls by dose curve; tested in A549 cells; note: potency is the fitted concentration of half-maximal effect; nearly all actives have a fitted effect of over 30% in size
Lassa entry inh: blocks Lassa virus binding to or entry into cells; 1.2% of 300,000 active; Potency, µM (highest dose often 37.9 µM), for the others: at the highest dose activity change, negative = inhibition, actives largely listed as inhibitors; Lassa virus pseudotype entry inhibition, cell reporter; AID 540256; calls by dose curve; tested in HEK293 cells; note: potency is the fitted concentration of half-maximal effect; nearly all actives have a fitted effect of over 50% in size
FMDV antiviral: antivirals against foot and mouth disease virus; FMDV antiviral cell-based qHTS; Potency, µM (series often up to 57.9 µM), for inactives: at the top dose activity change, negative = inhibition, actives largely listed as inhibitors; 1.2% of 410,000 active; calls by dose curve; tested in HEK293T cells; note: read-out not given here; potency is the fitted concentration of half-maximal effect; nearly all actives have a fitted effect of over 45% in size
Marburg entry inh: inhibitors of Marburg virus binding or cell entry | Marburg virus pseudotyped entry inhibition, cell reporter | 1.8% of 300,000 active | Potency, µM (titrated, usually from 37.8 µM), for the others: at the top dose activity change, negative = inhibition, actives largely listed as inhibitors | AID 540276; calls by dose curve; tested in HEK293 cells; note: potency is the fitted concentration of half-maximal effect
HCMV antiviral: human cytomegalovirus inhibition; 4.5% of 410,000 active; AID 1259415; activity change, negative = inhibition, % at 57.5 µM; HFF cells, HCMV-luciferase reporter, 72 h; active compounds read low; in the data active = activity change below about -60%; inconclusive = no clear call, values can overlap the other calls; inactive = above about -39%
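Human foreskin fibroblasts infected with luciferase-reporter HCMV at MOI 1 PFU/cell, compounds at two doses. Luciferase measured 72 h post infection; normalized to buffer-only basal and Salinomycin (10uM) controls.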
An asterisk follows results filed as active; ! = repeats disagree; [ ] = remark or other dose. Only some compounds are listed: those with a hit (about 6.5% of all), similar ones and a draw of the others. % is set by controls: 0 for no effect and ±100 for the full control effect.

Results for O=C1NC(=S)S/C1=C\C=C\c1ccc([N+](=O)[O-])o1 ?
VACV mCherry inh: inconclusive; Vaccinia Venus: inconclusive; Lassa entry inh: inconclusive; FMDV antiviral: inconclusive; Marburg entry inh: inconclusive; HCMV antiviral: -99.8*

What do the screens show for `O=S1(=O)C=C(Sc2nc3ccccc3s2)c2ccccc21`?
VACV mCherry inh: 14.1µM*; Vaccinia Venus: inconclusive; Lassa entry inh: inconclusive; FMDV antiviral: 5.01µM*; Marburg entry inh: 3.66µM*

What do the screens show for `NS(=O)(=O)c1ccc(N=Nc2c(-c3ccccc3)[nH]n(-c3nc(-c4ccccc4)cs3)c2=O)cc1`?
VACV mCherry inh: inactive; Vaccinia Venus: -17.9%; Lassa entry inh: inconclusive; FMDV antiviral: -20.0%; Marburg entry inh: 22.4µM*; HCMV antiviral: -36.8

Results for COc1ccccc1CNC(=O)C1CCN(S(=O)(=O)c2cccc3nonc23)CC1 ?
VACV mCherry inh: -7.2%; Vaccinia Venus: -16.6%; Lassa entry inh: inconclusive; FMDV antiviral: -4.2%; Marburg entry inh: -0.3%[46.1 µM]; HCMV antiviral: -19.0

What do the screens show for `COC(CNC(=O)c1ccc2c(c1)ncn2-c1cccc(F)c1)OC`?
VACV mCherry inh: inactive; Vaccinia Venus: -0.7%; Lassa entry inh: -10.7%; FMDV antiviral: -5.6%; Marburg entry inh: 6.5%; HCMV antiviral: -73.1*

How did Cc1sc2ncnc(N3CCC(C(=O)Nc4ccc(OC(F)F)c(Cl)c4)CC3)c2c1C do in these assays?
FMDV antiviral: inconclusive; HCMV antiviral: -1.6

How did C[C@@H]1CN(C2CCN(S(=O)(=O)Cc3ccccc3)CC2)C[C@H](C)O1 do in these assays?
Marburg entry inh: -0.1%

What do the screens show for `Cc1ccc(C)c(NC(=S)N/N=C2/CCCCc3ccccc32)c1`?
VACV mCherry inh: -0.9%; Vaccinia Venus: -23.8%; Lassa entry inh: inconclusive; FMDV antiviral: 0.0%; Marburg entry inh: inconclusive; HCMV antiviral: -70.9*

Results for O/N=C(/C[n+]1ccsc1)c1ccc(I)cc1 ?
VACV mCherry inh: -7.1%; Vaccinia Venus: inconclusive

How did Cc1cc(Cl)ccc1NC(=O)CCC(=O)N/N=C/c1cccnc1 do in these assays?
VACV mCherry inh: -14.8%; Vaccinia Venus: 2.0%; Lassa entry inh: 15.6%[46.1 µM]; FMDV antiviral: 6.3%; Marburg entry inh: 2.5%[46.1 µM]; HCMV antiviral: -67.7*

How did Cc1cc2c(c(-c3cnccn3)c1)OC(CNC(=O)c1c(F)cccc1Cl)C2 (stereo unspecified) do in these assays?
VACV mCherry inh: -6.8%; Vaccinia Venus: 0.5%; FMDV antiviral: -13.0%

How did CCCCc1ccc(CC(=O)NO)cc1 do in these assays?
VACV mCherry inh: 28.3%; Vaccinia Venus: -10.8%

Results for CC1CCN(C(=O)c2ccc([N+](=O)[O-])o2)CC1 ?
VACV mCherry inh: -15.6%; Vaccinia Venus: -26.7%; Lassa entry inh: 6.8%; FMDV antiviral: -7.9%; Marburg entry inh: 1.4%[46.1 µM]; HCMV antiviral: -8.5

What do the screens show for `CCCN1C2CCCC1CC(NC(=O)c1cc(OC)c(OC)c(OC)c1)C2` (stereo unspecified)?
VACV mCherry inh: -5.2%; Vaccinia Venus: 0.3%; Lassa entry inh: -0.6%; FMDV antiviral: 7.9%; Marburg entry inh: inconclusive; HCMV antiviral: -104.3*

What do the screens show for `Cc1ccnn1CC(=O)N1CCOc2c(cc(-c3csc4ccccc34)cc2OC2CCOC2)C1` (stereo unspecified)?
VACV mCherry inh: -7.0%; Vaccinia Venus: -1.7%; FMDV antiviral: -0.4%

What do the screens show for `NC(=O)c1csc(C2OC(CO)C(O)C2O)n1` (stereo unspecified)?
VACV mCherry inh: -5.4%; Vaccinia Venus: -6.4%; FMDV antiviral: -22.6%; HCMV antiviral: -20.6

How did O=c1c2sc3nc(N4CCOCC4)c4c(c3c2nnn1Cc1ccccc1)CCCC4 do in these assays?
Vaccinia Venus: inconclusive; Lassa entry inh: 16.6%; FMDV antiviral: -10.9%; Marburg entry inh: 10.0%; HCMV antiviral: -100.2*

Results for Cc1cccc(Nc2nc(NCc3ccco3)c3ccccc3n2)c1 ?
VACV mCherry inh: inconclusive; Vaccinia Venus: 12.6µM*; Lassa entry inh: 5.8µM*; FMDV antiviral: 28.2µM*; Marburg entry inh: inconclusive; HCMV antiviral: -94.8*

What do the screens show for `CNc1snc(C)c1C(=O)OCC(=O)c1ccc(OC)c(F)c1`?
FMDV antiviral: inconclusive; HCMV antiviral: -73.6*

What do the screens show for `COc1c(-c2ccc(O)c(O)c2)oc2cc(O)cc(O)c2c1=O`?
VACV mCherry inh: -7.0%; Vaccinia Venus: -3.2%; FMDV antiviral: 4.8%; HCMV antiviral: 40.0

How did O=C(Nc1cccnc1)c1cccc(S(=O)(=O)N2CCc3ccccc32)c1 do in these assays?
VACV mCherry inh: -23.9%; Vaccinia Venus: -19.5%; Lassa entry inh: -18.6%; FMDV antiviral: inconclusive; Marburg entry inh: 6.0%[46.1 µM]; HCMV antiviral: 21.9

How did COCCn1c(=O)cnc2cnc(OC)nc21 do in these assays?
FMDV antiviral: -11.1%

Results for CN(Cc1cccnc1)C(=O)c1cc(COc2ccc3c(c2)CCCC3)on1 ?
VACV mCherry inh: -17.4%; Vaccinia Venus: -28.7%; Lassa entry inh: inconclusive; FMDV antiviral: -14.9%; Marburg entry inh: inconclusive; HCMV antiviral: -65.1*

How did COc1ccc(-c2noc(CCCC(=O)Nc3cccc(Cl)c3C)n2)cc1 do in these assays?
VACV mCherry inh: -7.3%; Vaccinia Venus: -12.4%; Lassa entry inh: inconclusive; FMDV antiviral: inconclusive; Marburg entry inh: inconclusive; HCMV antiviral: -76.7*

How did CCc1c(-c2ccccc2)nc2sc3c(c2c1N)CCCC3 do in these assays?
VACV mCherry inh: inconclusive; Vaccinia Venus: inconclusive; Lassa entry inh: inconclusive; FMDV antiviral: -49.6%; Marburg entry inh: inconclusive; HCMV antiviral: -92.0*

Results for COc1ccc(C(=O)c2sc3nc(C)cc(-c4cccs4)c3c2N)cc1OC ?
VACV mCherry inh: inconclusive; Vaccinia Venus: -27.7%; Lassa entry inh: 2.2%; FMDV antiviral: inconclusive; Marburg entry inh: inconclusive; HCMV antiviral: -60.9*

How did O=C(NCCCN1CCN(c2ccccc2F)CC1)c1ccc2nc(Cc3ccccc3)oc2c1 do in these assays?
VACV mCherry inh: -25.5%; Vaccinia Venus: -29.4%; Lassa entry inh: -20.4%[46.1 µM]; FMDV antiviral: inconclusive; HCMV antiviral: -2.8

Results for Cc1ccc(CNC(=O)CC(C)S(=O)(=O)c2ccc3c(c2)NC(=O)C(C)S3)cc1 (stereo unspecified) ?
FMDV antiviral: inconclusive; HCMV antiviral: -36.5

Results for CC#CCN1c2ccccc2[C@]23CCC(=O)N(CCCOC(C)C)C2=NC(C(=O)OC)=C(C(=O)OC)[C@H]13 ?
Marburg entry inh: -12.3%[14.2 µM]
